Source: PMC7862700, “An all-to-all approach to the identification of sequence-specific readers for epigenetic DNA modifications on cytosine”

Tests used:
Test in all cases: DAPPL (digital affinity profiling via proximity ligation, sequencing); 10 mM Tris-HCl pH 7.5, 50 mM NaCl, 1 mM DTT, 4% glycerol, room temperature, 30 min; GST-TFs on glutathione beads, 16-mer random dsDNA library, 0.1% formaldehyde crosslink after washing; high values mean tight binding
Details in all cases: protein: recombinant; tags: N-terminal GST; dsDNA, one strand shown
[1] = target: T1, FLI1 (Homo sapiens, UniProt Q01543 1-452)
T1 sequence: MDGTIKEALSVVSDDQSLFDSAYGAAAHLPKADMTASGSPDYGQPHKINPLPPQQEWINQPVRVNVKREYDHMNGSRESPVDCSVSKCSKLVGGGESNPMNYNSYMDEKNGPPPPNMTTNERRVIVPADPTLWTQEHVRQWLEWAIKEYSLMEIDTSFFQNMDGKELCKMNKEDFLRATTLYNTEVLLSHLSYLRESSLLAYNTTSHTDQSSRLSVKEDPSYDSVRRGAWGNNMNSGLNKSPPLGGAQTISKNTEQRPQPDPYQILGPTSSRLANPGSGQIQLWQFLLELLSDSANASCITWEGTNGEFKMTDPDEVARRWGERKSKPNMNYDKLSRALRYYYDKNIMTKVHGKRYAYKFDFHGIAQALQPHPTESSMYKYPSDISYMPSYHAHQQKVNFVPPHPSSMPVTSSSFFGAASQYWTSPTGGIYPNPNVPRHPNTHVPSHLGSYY
Procedure, shortened: (§1)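 Binding signal is defined as a hexamer's read frequency for one factor over its frequency for the tag-only sample. To obtain reads, GST-fused human transcription factors were expressed in yeast, captured on glutathione beads, barcoded with DNA and pooled with that sample. Pools met 200 nmole of a 16-mer random double-stranded DNA library in Tris/NaCl/DTT/glycerol buffer for 30 min at room temperature before washing, 0.1% formaldehyde crosslinking, proximity ligation (BsaI/T4 ligase, 1 h, 37 °C), PCR and Illumina NextSeq500 sequencing.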

[2] = target: T2, ELK1 (Homo sapiens, UniProt P19419 1-428)
T2 sequence: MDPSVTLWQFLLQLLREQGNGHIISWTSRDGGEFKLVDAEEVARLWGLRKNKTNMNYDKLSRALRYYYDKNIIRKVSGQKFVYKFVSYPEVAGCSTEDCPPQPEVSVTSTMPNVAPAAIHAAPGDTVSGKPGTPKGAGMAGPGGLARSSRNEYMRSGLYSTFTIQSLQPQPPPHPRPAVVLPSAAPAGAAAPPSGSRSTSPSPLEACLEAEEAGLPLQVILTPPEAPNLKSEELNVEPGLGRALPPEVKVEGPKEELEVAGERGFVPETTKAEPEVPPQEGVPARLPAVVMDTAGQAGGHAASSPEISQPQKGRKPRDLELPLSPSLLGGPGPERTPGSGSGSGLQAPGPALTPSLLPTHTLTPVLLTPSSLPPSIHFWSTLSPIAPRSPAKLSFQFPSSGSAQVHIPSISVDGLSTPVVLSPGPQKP
Procedure, shortened: as §1

[3] = target: T3, GABPA (Homo sapiens, UniProt Q06546 1-454)
T3 sequence: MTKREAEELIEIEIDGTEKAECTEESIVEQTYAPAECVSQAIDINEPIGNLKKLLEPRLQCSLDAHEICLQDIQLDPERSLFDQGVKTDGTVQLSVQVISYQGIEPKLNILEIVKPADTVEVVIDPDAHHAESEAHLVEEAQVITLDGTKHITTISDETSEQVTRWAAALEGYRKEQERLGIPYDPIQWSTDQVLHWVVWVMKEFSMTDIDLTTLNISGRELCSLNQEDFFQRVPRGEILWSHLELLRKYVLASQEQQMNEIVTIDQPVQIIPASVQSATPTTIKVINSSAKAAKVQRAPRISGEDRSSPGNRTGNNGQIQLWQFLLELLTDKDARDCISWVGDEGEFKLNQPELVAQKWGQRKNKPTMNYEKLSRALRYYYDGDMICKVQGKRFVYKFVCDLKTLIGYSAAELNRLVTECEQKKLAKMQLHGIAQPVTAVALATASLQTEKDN
Procedure, shortened: as §1

[4] = target: T4, ERG (Homo sapiens, UniProt P11308 1-479)
T4 sequence: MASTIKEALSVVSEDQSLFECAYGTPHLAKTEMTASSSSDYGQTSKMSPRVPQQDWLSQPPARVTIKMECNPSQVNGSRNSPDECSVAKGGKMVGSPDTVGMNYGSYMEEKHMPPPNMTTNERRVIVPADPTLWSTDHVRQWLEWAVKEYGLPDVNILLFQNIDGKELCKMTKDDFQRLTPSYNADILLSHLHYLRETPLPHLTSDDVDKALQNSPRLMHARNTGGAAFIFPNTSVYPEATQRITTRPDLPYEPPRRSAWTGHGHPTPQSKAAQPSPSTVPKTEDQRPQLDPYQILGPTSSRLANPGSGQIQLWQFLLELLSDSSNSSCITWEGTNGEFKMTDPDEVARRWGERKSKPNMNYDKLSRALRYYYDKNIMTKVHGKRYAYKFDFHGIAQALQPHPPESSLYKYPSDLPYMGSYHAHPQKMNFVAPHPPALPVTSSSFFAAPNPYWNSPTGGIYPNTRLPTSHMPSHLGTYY
Procedure, shortened: as §1

[5] = target: ELF1 (Homo sapiens, UniProt P32519 1-619)
Procedure, shortened: as §1

[6] = target: T5, EHF (Homo sapiens, UniProt Q9NZC4 1-300)
T5 sequence: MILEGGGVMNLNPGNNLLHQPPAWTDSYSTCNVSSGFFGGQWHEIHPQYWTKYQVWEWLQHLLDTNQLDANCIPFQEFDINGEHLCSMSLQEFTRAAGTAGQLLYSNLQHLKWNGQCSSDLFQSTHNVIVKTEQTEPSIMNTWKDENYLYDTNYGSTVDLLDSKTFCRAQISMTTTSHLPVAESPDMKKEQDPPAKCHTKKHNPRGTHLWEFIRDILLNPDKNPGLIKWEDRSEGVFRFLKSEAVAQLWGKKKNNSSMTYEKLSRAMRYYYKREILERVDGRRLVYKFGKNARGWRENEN
Procedure, shortened: as §1

[7] = target: SPI1 (Homo sapiens, UniProt P17947 1-270)
Procedure, shortened: as §1

[8] = target: SPIB (Homo sapiens, UniProt Q01892 1-262)
Procedure, shortened: as §1

[9] = target: T6, ELK3 (Homo sapiens, UniProt P41970 1-407)
T6 sequence: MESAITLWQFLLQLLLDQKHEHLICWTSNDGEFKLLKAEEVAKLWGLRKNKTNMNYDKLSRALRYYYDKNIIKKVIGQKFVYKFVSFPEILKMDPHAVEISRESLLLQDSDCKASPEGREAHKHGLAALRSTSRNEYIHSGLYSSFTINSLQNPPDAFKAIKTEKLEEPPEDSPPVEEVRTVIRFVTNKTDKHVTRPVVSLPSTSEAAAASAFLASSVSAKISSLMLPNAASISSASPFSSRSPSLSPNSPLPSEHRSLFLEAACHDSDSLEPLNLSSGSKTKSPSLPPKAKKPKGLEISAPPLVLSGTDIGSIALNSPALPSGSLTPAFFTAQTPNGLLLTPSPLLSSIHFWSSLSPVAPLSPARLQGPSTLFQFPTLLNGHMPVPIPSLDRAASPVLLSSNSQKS
Procedure, shortened: as §1

[10] = target: T7, FEV (Homo sapiens, UniProt Q99581 1-238)
T7 sequence: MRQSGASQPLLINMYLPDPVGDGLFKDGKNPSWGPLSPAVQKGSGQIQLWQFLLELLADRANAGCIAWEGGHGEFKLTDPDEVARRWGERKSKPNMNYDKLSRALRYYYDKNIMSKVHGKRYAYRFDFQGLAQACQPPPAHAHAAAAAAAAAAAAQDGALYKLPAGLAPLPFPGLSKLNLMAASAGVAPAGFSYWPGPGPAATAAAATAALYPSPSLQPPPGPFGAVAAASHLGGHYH
Procedure, shortened: as §1

[11] = target: ETV5 (Homo sapiens, UniProt P41161 1-510)
Procedure, shortened: as §1

[12] = target: T8, SPIC (Homo sapiens, UniProt Q8N5J4 1-248)
T8 sequence: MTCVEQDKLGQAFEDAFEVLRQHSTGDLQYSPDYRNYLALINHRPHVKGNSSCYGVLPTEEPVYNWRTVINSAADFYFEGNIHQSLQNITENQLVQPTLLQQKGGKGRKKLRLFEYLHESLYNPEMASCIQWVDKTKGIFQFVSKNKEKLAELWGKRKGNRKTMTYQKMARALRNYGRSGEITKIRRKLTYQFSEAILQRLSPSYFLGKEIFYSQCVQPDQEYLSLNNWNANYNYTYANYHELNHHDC
Procedure, shortened: as §1

[13] = target: ELF4 (Homo sapiens, UniProt Q99607 1-663)
Procedure, shortened: as §1

[14] = target: T9, ELK4 (Homo sapiens, UniProt P28324-2 1-405)
T9 sequence: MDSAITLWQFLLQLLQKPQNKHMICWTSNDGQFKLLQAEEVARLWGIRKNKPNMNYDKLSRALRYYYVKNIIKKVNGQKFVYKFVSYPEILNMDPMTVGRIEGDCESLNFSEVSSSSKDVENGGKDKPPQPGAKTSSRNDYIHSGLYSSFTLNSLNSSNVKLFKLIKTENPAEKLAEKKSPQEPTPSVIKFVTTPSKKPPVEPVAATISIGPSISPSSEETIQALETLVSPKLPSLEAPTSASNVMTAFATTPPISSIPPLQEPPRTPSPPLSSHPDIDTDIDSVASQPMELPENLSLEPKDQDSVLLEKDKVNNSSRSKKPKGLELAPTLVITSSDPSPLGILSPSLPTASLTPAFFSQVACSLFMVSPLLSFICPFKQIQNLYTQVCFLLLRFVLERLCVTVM
Procedure, shortened: as §1

[15] = target: T10, ETV2 (Homo sapiens, UniProt O00321 1-342)
T10 sequence: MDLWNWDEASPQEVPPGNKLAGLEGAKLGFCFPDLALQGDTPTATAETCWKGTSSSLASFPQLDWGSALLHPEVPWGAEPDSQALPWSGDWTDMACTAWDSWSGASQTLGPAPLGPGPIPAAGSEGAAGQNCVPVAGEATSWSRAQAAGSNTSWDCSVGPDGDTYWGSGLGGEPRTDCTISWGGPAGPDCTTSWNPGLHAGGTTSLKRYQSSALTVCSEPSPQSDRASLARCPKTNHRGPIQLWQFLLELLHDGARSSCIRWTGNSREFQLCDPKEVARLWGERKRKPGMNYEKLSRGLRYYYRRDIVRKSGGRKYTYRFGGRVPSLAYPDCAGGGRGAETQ
Procedure, shortened: as §1

[16] = target: ETV1 (Homo sapiens, UniProt P50549 1-477)
Procedure, shortened: as §1

Chain of ETV1 (P50549 whole entry): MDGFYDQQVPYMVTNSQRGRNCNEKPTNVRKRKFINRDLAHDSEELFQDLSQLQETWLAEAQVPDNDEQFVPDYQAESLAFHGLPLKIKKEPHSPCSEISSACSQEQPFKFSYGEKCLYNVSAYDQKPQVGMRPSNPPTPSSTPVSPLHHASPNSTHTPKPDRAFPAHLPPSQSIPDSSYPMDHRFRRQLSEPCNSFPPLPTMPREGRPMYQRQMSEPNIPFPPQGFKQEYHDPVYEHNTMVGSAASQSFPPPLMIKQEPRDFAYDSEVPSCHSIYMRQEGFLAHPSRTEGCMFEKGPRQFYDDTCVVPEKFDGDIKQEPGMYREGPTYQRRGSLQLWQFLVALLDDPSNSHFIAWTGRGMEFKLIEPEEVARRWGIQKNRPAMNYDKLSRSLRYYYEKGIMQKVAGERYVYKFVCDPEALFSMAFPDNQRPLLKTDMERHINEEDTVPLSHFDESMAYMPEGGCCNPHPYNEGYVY
Chain of ELF4 (Q99607 whole entry): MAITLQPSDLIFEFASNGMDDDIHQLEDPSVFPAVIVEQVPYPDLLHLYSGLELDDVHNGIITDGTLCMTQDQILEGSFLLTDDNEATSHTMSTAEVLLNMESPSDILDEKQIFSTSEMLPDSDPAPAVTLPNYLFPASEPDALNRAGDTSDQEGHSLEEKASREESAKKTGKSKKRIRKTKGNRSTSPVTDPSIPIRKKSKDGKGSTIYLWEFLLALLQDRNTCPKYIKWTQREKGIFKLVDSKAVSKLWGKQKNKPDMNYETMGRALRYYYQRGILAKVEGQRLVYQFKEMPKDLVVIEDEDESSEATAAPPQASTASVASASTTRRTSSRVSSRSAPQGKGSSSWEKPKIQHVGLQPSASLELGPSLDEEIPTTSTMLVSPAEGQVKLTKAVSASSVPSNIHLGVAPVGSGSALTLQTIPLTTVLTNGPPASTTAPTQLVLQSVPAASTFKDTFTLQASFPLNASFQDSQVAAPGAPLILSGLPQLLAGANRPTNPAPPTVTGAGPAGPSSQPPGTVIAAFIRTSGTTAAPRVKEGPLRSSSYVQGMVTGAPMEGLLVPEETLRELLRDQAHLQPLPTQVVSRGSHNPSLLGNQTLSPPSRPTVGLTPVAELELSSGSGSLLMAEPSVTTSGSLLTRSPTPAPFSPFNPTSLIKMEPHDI
Chain of ETV5 (P41161 whole entry): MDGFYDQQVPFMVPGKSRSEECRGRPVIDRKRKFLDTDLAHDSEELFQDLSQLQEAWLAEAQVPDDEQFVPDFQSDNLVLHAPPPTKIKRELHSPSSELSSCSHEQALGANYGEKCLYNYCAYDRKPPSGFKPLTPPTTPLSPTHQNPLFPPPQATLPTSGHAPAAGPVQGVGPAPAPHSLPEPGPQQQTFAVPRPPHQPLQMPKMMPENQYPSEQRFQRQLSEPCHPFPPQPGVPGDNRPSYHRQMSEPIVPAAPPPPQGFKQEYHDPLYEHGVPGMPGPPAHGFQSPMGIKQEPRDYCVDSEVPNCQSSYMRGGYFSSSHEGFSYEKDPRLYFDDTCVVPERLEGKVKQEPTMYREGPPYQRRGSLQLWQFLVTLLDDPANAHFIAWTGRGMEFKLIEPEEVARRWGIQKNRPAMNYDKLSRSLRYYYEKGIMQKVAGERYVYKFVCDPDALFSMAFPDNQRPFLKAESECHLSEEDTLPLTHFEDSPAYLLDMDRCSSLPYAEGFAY
Chain of ELF1 (P32519 whole entry): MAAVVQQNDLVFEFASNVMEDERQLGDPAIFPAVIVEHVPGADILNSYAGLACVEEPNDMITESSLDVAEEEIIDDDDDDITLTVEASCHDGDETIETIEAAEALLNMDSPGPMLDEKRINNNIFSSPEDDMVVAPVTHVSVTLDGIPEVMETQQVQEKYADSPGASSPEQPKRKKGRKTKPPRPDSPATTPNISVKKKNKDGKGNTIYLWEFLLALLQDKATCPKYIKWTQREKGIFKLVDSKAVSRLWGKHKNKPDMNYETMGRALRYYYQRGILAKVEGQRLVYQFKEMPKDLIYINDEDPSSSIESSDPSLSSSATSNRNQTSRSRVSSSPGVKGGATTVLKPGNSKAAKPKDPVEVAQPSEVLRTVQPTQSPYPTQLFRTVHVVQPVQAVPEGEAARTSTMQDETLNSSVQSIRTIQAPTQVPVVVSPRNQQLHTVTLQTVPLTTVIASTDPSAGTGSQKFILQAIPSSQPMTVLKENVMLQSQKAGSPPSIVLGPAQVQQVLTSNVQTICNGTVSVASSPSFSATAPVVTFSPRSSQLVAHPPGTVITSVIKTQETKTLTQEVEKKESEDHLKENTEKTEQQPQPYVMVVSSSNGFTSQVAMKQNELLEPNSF
Chain of SPIB (Q01892 whole entry): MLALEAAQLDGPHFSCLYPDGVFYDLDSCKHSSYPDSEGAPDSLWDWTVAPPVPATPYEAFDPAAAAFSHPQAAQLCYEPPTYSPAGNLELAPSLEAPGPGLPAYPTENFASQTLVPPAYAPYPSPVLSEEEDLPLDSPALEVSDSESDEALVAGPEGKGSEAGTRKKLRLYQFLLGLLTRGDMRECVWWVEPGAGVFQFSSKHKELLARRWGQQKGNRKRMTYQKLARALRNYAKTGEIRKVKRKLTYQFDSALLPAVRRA

Sequence | binding signal [1] | binding signal [2] | binding signal [3] | binding signal [4] | binding signal [5] | binding signal [6] | binding signal [7] | binding signal [8] | binding signal [9] | binding signal [10] | binding signal [11] | binding signal [12] | binding signal [13] | binding signal [14] | binding signal [15] | binding signal [16]
ACACTG | 1.08 fold enrichment (6-mer frequency, TF over GST control) | 1.13 fold enrichment (6-mer frequency, TF over GST control) | 1.13 fold enrichment (6-mer frequency, TF over GST control) | 1.07 fold enrichment (6-mer frequency, TF over GST control) | 1.09 fold enrichment (6-mer frequency, TF over GST control) | 1.11 fold enrichment (6-mer frequency, TF over GST control) | 1.07 fold enrichment (6-mer frequency, TF over GST control) | 1.04 fold enrichment (6-mer frequency, TF over GST control) | 1.04 fold enrichment (6-mer frequency, TF over GST control) | 1.01 fold enrichment (6-mer frequency, TF over GST control) | 1.07 fold enrichment (6-mer frequency, TF over GST control) | 1.3 fold enrichment (6-mer frequency, TF over GST control) | 1.03 fold enrichment (6-mer frequency, TF over GST control) | 1.14 fold enrichment (6-mer frequency, TF over GST control) | 1.04 fold enrichment (6-mer frequency, TF over GST control) | 1.15 fold enrichment (6-mer frequency, TF over GST control)
CAACCA | 1.15 fold enrichment (6-mer frequency, TF over GST control) | 1.15 fold enrichment (6-mer frequency, TF over GST control) | 1.12 fold enrichment (6-mer frequency, TF over GST control) | 1.03 fold enrichment (6-mer frequency, TF over GST control) | 1.15 fold enrichment (6-mer frequency, TF over GST control) | 1.13 fold enrichment (6-mer frequency, TF over GST control) | 1.11 fold enrichment (6-mer frequency, TF over GST control) | 1.06 fold enrichment (6-mer frequency, TF over GST control) | 1.18 fold enrichment (6-mer frequency, TF over GST control) | 1.12 fold enrichment (6-mer frequency, TF over GST control) | 1.13 fold enrichment (6-mer frequency, TF over GST control) | 1.02 fold enrichment (6-mer frequency, TF over GST control) | 1.11 fold enrichment (6-mer frequency, TF over GST control) | 1.07 fold enrichment (6-mer frequency, TF over GST control) | 1.09 fold enrichment (6-mer frequency, TF over GST control) | 1.09 fold enrichment (6-mer frequency, TF over GST control)
